Measured values taken from PubChem BioAssay (NCATS).
Inconclusive results are not listed. Where a call stands in place of a potency, no number is given. Active and inactive are the calls of the source. Calls come from the whole dose curve; as a rule, active = well fitted inhibition curve with a large enough effect; inconclusive = small, poorly fitted or top-dose-only effect; inactive = no such curve, though single readings can be large or run the other way. Where a SMILES comes first, the peptide text is derived from it. [ ]: non-standard residue; d: D form. 2Abz = Nc1ccccc1C(=O)O

test: Primary qHTS for inhibitors of nuclear receptor binding SET domain protein 2 (NSD2) in an RCH-ACV wild type WT cells (2C) (AID 1645877); conditions: RCH-ACV (leukaemia line) NSD2 WT (2C) viability, CellTiter-Glo, 72 h; series mostly up to 44.9 µM; note: nearly all actives have a fitted effect of over 70% in size
Potency is the fitted concentration of half-maximal effect.

| Structure (SMILES) | Potency | outcome |
| --- | --- | --- |
| CC(C(=O)O)C1CCC2(C)C3C(=O)C=C4C(CCC(=O)C4(C)C)C3(C)CCC12C (centres undefined) | inactive | – |
| CC1CCC2(O1)C(C)(C)CC(O[C@@H]1O[C@H](CO[C@@H]3OC[C@](O)(CO)[C@H]3O)[C@@H](O)[C@H](O)[C@H]1O)CC2(C)O (some centres undefined) | inactive | – |
| CC[C@H](/C=C/[C@@H](C)[C@H]1CC[C@H]2[C@@H]3CC=C4C[C@@H](O)CC[C@]4(C)[C@H]3CC[C@]12C)C(C)C | – | inactive [at 4.96 µM] |
| CC1=CCC2C(C)(CO)CCCC2(C)C1CC12OC1C(O)C(CO)=CC2O (centres undefined) | inactive | – |
| CCC[C@@H]1C[C@@H](C(=O)N[C@H](C(C)Cl)[C@H]2O[C@H](SC)[C@H](O)[C@@H](O)[C@H]2O)N(C)C1 (some centres undefined) | inactive | – |
| CC(C)(O)c1ccc2c(c1)C(O)CC1C(C)(C(=O)O)CCCC21C (centres undefined) | inactive | – |
| COC(=O)C1=CO[C@@H](O[C@@H]2O[C@H](CO)[C@@H](O)[C@H](O)[C@H]2O)[C@@H]2[C@@](C)(O)[C@@H](O)C[C@]12O | inactive | – |
| C=C1[C@@H]2CC[C@@]3(C)[C@H](c4ccoc4)OC(=O)C[C@]13O[C@H]1CC(=O)C(C)(C)[C@H](CC(=O)OC)[C@]12C | inactive | – |
| CCC(C)(O)C(O)C(=O)OCc1ccc(O[C@@H]2O[C@H](CO)[C@@H](O)[C@H](O)[C@H]2O)c(OC)c1 (some centres undefined) | inactive | – |
| COC(=O)c1cc(CN2CCN(C(=N)N)CC2)cc(C(=O)N2CCN(C(=O)c3ccc(C(=N)N)cc3)CC2)c1 | inactive | – |
| CCC[C@@H]1C[C@@H](C(=O)N[C@@H]([C@H]2O[C@H](SC)[C@H](OP(=O)(O)O)[C@@H](O)[C@H]2O)[C@H](C)Cl)N(C)C1 | inactive | – |
| C[C@H]1C[C@H]2[C@@H]3CCC4=CC(=O)C=C[C@]4(C)[C@@]3(F)[C@@H](O)C[C@]2(C)[C@@]1(O)C(=O)COP(=O)(O)O | 57.8 nM (active) | – |
| CCC(C)(O)C(O)C(=O)OCc1ccc(O[C@@H]2O[C@H](CO)[C@@H](O)[C@H](O)[C@H]2O)cc1 (some centres undefined) | inactive | – |
| COC(=O)c1ccc(O[C@@H]2O[C@H](CO)[C@@H](O)[C@H](O)[C@H]2O)c(OC)c1 | inactive | – |
| C[C@@H]1CC[C@]2(C(=O)O[C@@H]3O[C@H](CO)[C@@H](O)[C@H](O)[C@H]3O)CC[C@]3(C)C(=CCC4[C@@]5(C)C[C@@H](O)[C@H](O)C(C)(C)C5CC[C@]43C)C2[C@]1(C)O (some centres undefined) | inactive | – |
| COc1ccccc1-n1c(SCC(=O)Nc2nc3ccc(C)cc3s2)nc2c(c1=O)SCC2 | inactive | – |
| CC1(O)CCC2C(C(=O)O)=COC(OC3OC(CO)C(O)C(O)C3OC(=O)/C=C/c3ccc(O)cc3)C21 (centres undefined) | inactive | – |
| C=CC(C)(O)CO[C@@H]1O[C@H](CO)[C@@H](O)[C@H](O)[C@H]1O (some centres undefined) | inactive | – |
| CC(=O)O[C@@H]1[C@@H](OC(=O)/C=C/c2ccccc2)[C@H](C)O[C@@H](O[C@H]2[C@@H]3C=CO[C@@H](O[C@@H]4O[C@H](CO)[C@@H](O)[C@H](O)[C@H]4O)[C@@H]3[C@@]3(CO)O[C@@H]23)[C@@H]1OC(C)=O | inactive | – |
| C=C1CCC[C@]2(C)C[C@]3(O)OC(=O)C(C)=C3C[C@@H]12 | inactive | – |

| Structure (SMILES) | Potency | outcome |
| --- | --- | --- |
| CNC(=O)c1ccc2cc([C@@]3(O)CCn4cncc43)ccc2c1 | inactive | – |
| Cc1coc2c1CC1OC1(C)CCC1OC1(C)C2 (centres undefined) | inactive | – |
| COc1cc(/C=C/CO)ccc1O[C@@H]1O[C@H](CO)[C@@H](O)[C@H](O)[C@H]1O | inactive | – |
| Cc1ncc([N+](=O)[O-])n1CC(O)CN1CCOCC1 (centres undefined) | inactive | – |
| CC1(C)CCCC2(C)C(CO)C3CCC2C31 (centres undefined) | inactive | – |
| C=C1C2=CC(O)C(C)C1(C)CC/C(C)=C/CCC1(C)OC1C2=O (centres undefined) | inactive | – |
| NCc1ccc(OCCCc2sc(-c3ccc4c(c3)/C(=N/Nc3nc5ccccc5s3)CCC4)nc2C(=O)O)cc1 | 5150 nM (active) | – |
| CC1CCC2C(C)(C)C(O)CCC2(C)C12Cc1c(O)cc3c(c1O2)CN=C3N (centres undefined) | inactive | – |
| C=CC1(C)CC2=CCC3C(C)(C(=O)O)CCCC3(C)C2CC1OC(C)=O (centres undefined) | inactive | – |
| CC(=O)OCC(=O)O[C@@H]1[C@H]2[C@@H](OC(=O)c3ccccc3)[C@@H](C)C[C@]2(O)[C@H](OC(C)=O)C2(C)[C@H]3CC(C)(C)C(=O)[C@@H]3CC1(OC(C)=O)[C@@H]2OC(C)=O (some centres undefined) | inactive | – |
| CCNC(=O)[C@@H]1CCCN1C(=O)[C@H](CCCN=C(N)N)NC(=O)[C@H](CC(C)C)NC(=O)[C@@H](C)NC(=O)[C@H](Cc1ccc(O)cc1)NC(=O)[C@H](CO)NC(=O)[C@H](Cc1c[nH]c2ccccc12)NC(=O)[C@H](Cc1cnc[nH]1)NC(=O)[C@@H]1CCC(=O)N1 | inactive | – |
| C=CC(C)(C)C12CC3C(=O)NC(Cc4cnc[nH]4)C(=O)N3C1Nc1ccccc12 (centres undefined) | inactive | – |
| CC1=CC(=O)C[C@H]2[C@@H]1CC[C@@H](C)[C@]21CO[C@H](c2ccoc2)C1=O | inactive | – |
| COc1c(C)c2c(c(O)c1C/C=C(\C)CC/C=C(\C)CCC(=O)O)C(=O)OC2 | inactive | – |
| CCC(C)C1NC(=O)C2CCCN2C(=O)C(C(C)C)NC(=O)c2ccccc2NC(=O)C(Cc2ccc(O)cc2)NC(=O)C(C)NC(=O)C(C(C)O)NC1=O (centres undefined) (cyclo([2Abz]VPITAY); configuration not given here) | inactive | – |
| C=CCc1ccc(O[C@@H]2O[C@H](CO[C@@H]3O[C@H](CO)[C@@H](O)[C@H](O)[C@H]3O)[C@@H](O)[C@H](O)[C@H]2O)c(O)c1 | inactive | – |
| C=C(C)C1CC2(CO)C(=CC1=O)CCC(O)C2C (centres undefined) | inactive | – |
| O=C1[C@H](O[C@@H]2O[C@H](CO)[C@@H](O)[C@H](O)[C@H]2O)Oc2ccccc2N1O | inactive | – |
| CC1(C)CC2C(C1)C1(C)CCC13OC3(CO)C2O (centres undefined) | inactive | – |
